# Reference: PubChem BioAssay
# Where “and” joins values, the source holds several entries; their conditions need not be identical. Equal entries are not always repeated. Calls of active or inactive are those of the source.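 How the source made its calls, unless noted: active means inhibition at or above 50% relative to wild type and mutant plate controls; inactive means inhibition below 50%.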
# How the values were obtained:
# [1] = inhibitors of TNFa-induced NFkB p65 translocation, primary screen, imaging, HUVEC, MLSMR starter and 10KST1 sets (AID 438;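 active means inhibition above 20% together with a positive visual image hit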;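 further: compound added about 3h40 before a 20 min TNFalpha stimulation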;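 on inhibition: signal is the nuclear over cytoplasmic p65 intensity ratio per well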); conditions: HUVEC TNFa-induced p65 nuclear translocation; cell count: measured here: nuclei count (cytotoxicity indicator), at 2.08 µM unless noted; inhibition: at 2 µM, stronger effect = higher value unless noted
# [2] = reduction of polyQ htt aggregates in cells – imaging, exon1htt(103Q)mCFP cells, high-content imaging, primary screen (AID 483;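 active means visual image review flags a hit and inhibition of aggregation exceeds 20%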;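 further: compound exposure lasted 3 days before fixation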;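 on nuclei count: percent of the per-plate median nuclei count of sample wells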); conditions: exon1htt(103Q)mCFP cell line, aggregate imaging, at 2 µM; inhibition of aggregation: stronger effect = higher value; nuclei count: measured here: cell count, toxicity
# [3] = endothelial E-selectin expression blockers – imaging, HUVEC, immunofluorescence, MLSMR starter and 10KST1 sets, primary screen (AID 487;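 active means visually confirmed hit in the image check and inhibition above 20%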;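 on inhibition: signal is fraction of cell area covered by stained E-selectin grains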;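 on nuclei count: 100% = median nuclei count of all wells on the same plate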); conditions: HUVEC TNFalpha-induced E-selectin immunofluorescence imaging, at 2 µM; inhibition: stronger effect = higher value; nuclei count: measured here: cell number, toxicity
# [4] = Primary imaging screen for DUSP6 inhibitors that restore phospho-Erk in transfected HeLa cells, chemical complementation (AID 609;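 active means compounds giving at least 50% inhibition in the cell-based MKP-3 phosphatase rescue imaging test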;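 on inhibition: phospho-Erk level distribution per well compared with pooled transfected vehicle control wells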); conditions: HeLa MKP-3 transfected, phospho-Erk imaging KS statistic, at 10 µM
# [5] = target: Dual specificity protein phosphatase 6 (Homo sapiens) (UniProt Q16828); assay: as above; conditions: HeLa MKP-3 transfected, phospho-Erk imaging KS statistic, at 10 µM, stronger effect = higher value
# [6] = target: Voltage-gated potassium channel subunit beta-2 (Rattus norvegicus) (UniProt P62483); assay: inhibitors of rat Kvbeta2 reductase activity – biochemical, NADPH fluorescence, primary screen (AID 622;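 active means fluorescence slope higher than the sample average by over 3 SD, cut at about -0.22 in these data, passing the limit was not always enough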;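 further: slope of raw intensity against log time taken from 70 to 1610 s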); conditions: recombinant KvBeta, 4-cyanobenzaldehyde reduction, at 10 µM, stronger effect = higher value
# [7] = target: Voltage-gated potassium channel subunit beta-2 (Rattus norvegicus) (UniProt P62483); assay: enhancers of rat Kvbeta2 NADPH turnover – biochemical, NADPH fluorescence, primary screen (AID 623;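 active means NADPH fluorescence slope more negative than the mean of all samples by about 3 SD, 99.7% confidence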;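 further: fluorescence intensity change per second fitted from 20 to 320 s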); conditions: Recombinant KvBeta, NADPH fluorescence decrease slope, 10 min; at 10 µM; stronger effect = lower value
# [8] = target: Alpha-2C adrenergic receptor (Homo sapiens) (UniProt P18825); assay: compounds altering alpha2C-coupled GIRK flux – cell-based, HEK293 alpha2C/GIRK1/2, thallium flux, primary screen (AID 624;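 active means fluorescence slope after compound addition differing from the mean of all screened samples at 99.7% confidence, in either direction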;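 further: slope of fluorescence ratio to pre-addition baseline per second over 15 to 24 s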); conditions: thallium flux BTC fluorescence, at 10 µM, actives lie on both sides
# [9] = inhibitors of larval lipid processing in zebrafish, primary screen, whole organism, PED6 fluorescence, gall bladder and intestine (AID 686;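 active means a full or partial loss of lipid-probe fluorescence in the fish gall bladder, intestine or both, judged by eye; inactive means no fluorescence loss, or compound toxic to the fish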;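 further: larvae 5 to 7 days old with five fish per well; signal comes from phospholipase A2 cleavage of quenched PED6 carried via bile; overnight exposure to compound and PED6 before scoring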); conditions: Zebrafish larvae PED6 lipid processing, fluorescence scoring
# [10] = loss of swimming-algae plug formation – whole organism, Chlamydomonas reinhardtii, WT vs cilia-less mutant, absorbance, 96-well, primary screen (AID 463189); conditions: Chlamydomonas reinhardtii gravitaxis, OD600 absorbance, 2 days; at 10 µM; stronger effect = higher value;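 further: 0% = wild type cc124 cells in DMSO and 100% = ciliumless bld1 mutant cells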
# [11] = blockers of RIG-like receptor reporter activation – cell-based, Sendai virus stimulus, luciferase, 10K MLSCN set, TLR/RLR signaling modifier project, primary screen (AID 602276;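 active means inhibition at or above 50% at 10 µM; inactive means inhibition below 50%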;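 further: firefly luciferase from ISG56 promoter only with Renilla not read in this screen; 0% = Sendai virus plus DMSO and 100% = medium plus DMSO without virus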); conditions: HEK293 RL24 IRF3 luciferase reporter, at 10 µM, stronger effect = higher value
# [12] = TLR3 IRF3 reporter activation blockers – cell-based, poly I:C stimulus, luciferase, 10K MLSCN set, primary screen (AID 602277;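 active means inhibition of the reporter signal at or above 50%; inactive means inhibition below 50%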); conditions: HEK293-TLR3 RL24 IRF3 luciferase reporter, at 10 µM, stronger effect = higher value
# [13] = measured here: cell density z-score
# [14] = measured here: nuclear c-Myc green intensity z-score
# [15] = measured here: nuclear pErk red intensity z-score, stronger effect = higher value
# Alpha-2C adrenergic receptor (Homo sapiens), sequence (P18825 whole entry, looked up): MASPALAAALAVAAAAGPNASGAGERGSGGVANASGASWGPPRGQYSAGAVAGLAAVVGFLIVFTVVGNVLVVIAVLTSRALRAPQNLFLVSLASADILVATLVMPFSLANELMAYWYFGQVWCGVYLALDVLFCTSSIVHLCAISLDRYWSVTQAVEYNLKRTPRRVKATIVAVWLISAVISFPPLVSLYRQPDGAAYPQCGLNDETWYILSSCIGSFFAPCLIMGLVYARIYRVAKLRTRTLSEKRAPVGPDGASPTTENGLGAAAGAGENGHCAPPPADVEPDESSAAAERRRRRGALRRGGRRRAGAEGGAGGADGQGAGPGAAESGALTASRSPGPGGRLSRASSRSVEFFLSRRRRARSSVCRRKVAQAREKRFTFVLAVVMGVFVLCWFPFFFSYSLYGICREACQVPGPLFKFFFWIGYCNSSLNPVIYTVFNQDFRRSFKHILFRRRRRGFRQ
# Voltage-gated potassium channel subunit beta-2 (Rattus norvegicus), sequence (P62483 whole entry, looked up): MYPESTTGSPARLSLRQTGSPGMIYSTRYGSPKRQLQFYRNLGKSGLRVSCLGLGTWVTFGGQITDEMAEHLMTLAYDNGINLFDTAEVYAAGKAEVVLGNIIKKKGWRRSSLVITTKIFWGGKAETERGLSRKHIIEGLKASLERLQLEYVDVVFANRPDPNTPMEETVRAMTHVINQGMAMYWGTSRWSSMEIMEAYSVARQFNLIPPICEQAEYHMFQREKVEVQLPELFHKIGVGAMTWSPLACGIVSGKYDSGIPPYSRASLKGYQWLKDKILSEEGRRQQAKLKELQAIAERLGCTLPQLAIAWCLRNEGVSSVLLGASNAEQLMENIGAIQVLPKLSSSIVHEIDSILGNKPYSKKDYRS
# Dual specificity protein phosphatase 6 (Homo sapiens), sequence (Q16828 whole entry, looked up): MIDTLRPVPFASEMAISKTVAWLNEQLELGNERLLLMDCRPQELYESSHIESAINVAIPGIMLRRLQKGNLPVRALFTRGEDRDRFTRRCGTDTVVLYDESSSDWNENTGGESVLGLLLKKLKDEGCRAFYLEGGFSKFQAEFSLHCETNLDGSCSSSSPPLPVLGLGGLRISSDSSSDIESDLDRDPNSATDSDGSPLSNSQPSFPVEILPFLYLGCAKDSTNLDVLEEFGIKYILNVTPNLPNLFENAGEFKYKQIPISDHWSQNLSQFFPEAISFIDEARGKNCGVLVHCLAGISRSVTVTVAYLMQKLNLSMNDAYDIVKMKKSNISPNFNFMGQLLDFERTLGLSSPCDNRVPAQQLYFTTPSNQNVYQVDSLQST
Structure (SMILES),cell count [1],inhibition [1],inhibition of aggregation [2],nuclei count [2],inhibition [3],nuclei count [3],"z-score [4, 13]","z-score [4, 14]","z-score [4, 15]",inhibition [5],fluorescence slope [6],NADPH fluorescence slope [7],slope [8],outcome [9],inhibition [10],inhibition [11],inhibition [12]
COc1ccc(OC)c([C@@H](O)[C@H](C)NC(C)(C)C)c1,671,-4.8% (inactive),-2.8% (inactive),95.5%,-81.3% (inactive),138%,0.193,0.685,0.252,23.2% (inactive),-0.517 (inactive),-5.7e-05 (inactive),0.00439 (inactive),inactive,17.4% (inactive),2.13% (inactive),33.4% (inactive)
CCCCCCn1c(O)c(C=NCCCn2ccnc2)c(=O)[nH]c1=O,654,-20.1% (inactive),,,13.9% (inactive),134%,1.42,-1.88,-0.817,2.71% (inactive),-0.5 (inactive),-2e-06 (inactive),0.0065 (inactive),inactive,13.6% (inactive),,
O=c1[nH]c(=O)n(CCc2ccccc2)c(O)c1C=NCCN1CCNCC1,554,-4% (inactive),-1.9% (inactive),109%,-30.7% (inactive),123%,-0.452,-0.273,-0.327,-3.5% (inactive),-0.348 (inactive),2e-05 (inactive),0.0061 (inactive),inactive,-4.22% (inactive),18.3% (inactive),21.6% (inactive)
CC[C@@H](CO)NC(=O)[C@@H]1C=C2c3cccc4c3c(cn4C)C[C@H]2N(C)C1,540,-4.2% (inactive),-7.9% (inactive),89.4%,-32.5% (inactive),113%,0.785,-0.624,-1.05,5.79% (inactive),-0.107 (active),-2e-06 (inactive),0.0047 (inactive),inactive,5.16% (inactive) and -19.2% (inactive),18% (inactive),38% (inactive)
COP(=O)(OC)C(O)C(Cl)(Cl)Cl (stereo unspecified),659,4.7% (inactive),-21.7% (inactive),104%,-58.1% (inactive),126%,-0.465,1.59,0.972,23.4% (inactive),-0.462 (inactive),-6e-05 (inactive),0.00473 (inactive),inactive,12.4% (inactive),17.5% (inactive),39.8% (inactive)
CN1CCC(OC(=O)C2c3ccccc3Oc3ccccc32)CC1,593,-3.3% (inactive),-33.4% (inactive),104%,-38.4% (inactive),143%,-1.82,0.811,-0.439,-3.5% (inactive),-0.316 (inactive),1.2e-05 (inactive),0.0042 (inactive),inactive,11.4% (inactive),7.89% (inactive),12.3% (inactive)
CC(C)N(CCC(C(N)=O)(c1ccccc1)c1ccccn1)C(C)C (stereo unspecified),539,-8.5% (inactive),-2.7% (inactive),104%,-22.4% (inactive),106%,-0.772,0.954,0.768,9.37% (inactive),-0.515 (inactive),-7.6e-05 (inactive),0.00456 (inactive),inactive,1.35% (inactive) and 4.32% (inactive) and 26.6% (inactive),6.44% (inactive),34% (inactive)
COc1ccc(OC)c(C(O)C(C)N)c1 (stereo unspecified),507,-7.1% (inactive),7% (inactive),57.3%,-75.2% (inactive),108%,-0.1,0.202,1.18,11.3% (inactive),-0.51 (inactive),-2.7e-05 (inactive),0.0053 (inactive),inactive,8.38% (inactive) and -0.435% (inactive),4.62% (inactive),34.8% (inactive)
CNCCc1c[nH]c2ccccc12,615,-10.3% (inactive),3.8% (inactive),103%,-70.6% (inactive),127%,-0.539,-0.571,-0.457,-6.41% (inactive),-0.506 (inactive),2.2e-05 (inactive),0.00539 (inactive),inactive,1.04% (inactive),25.5% (inactive),49.1% (inactive)
CC(=O)[C@H]1CC[C@H]2[C@@H]3CC[C@H]4C[C@H](O)CC[C@]4(C)[C@H]3C(=O)C[C@]12C,549,-11.5% (inactive),17.3% (inactive),94.7%,-98.9% (inactive),100%,-1.19,-0.45,1.1,-6.41% (inactive),-0.534 (inactive),-4.5e-05 (inactive),0.00562 (inactive),inactive,5.76% (inactive) and -1.15% (inactive),10.2% (inactive),20.7% (inactive)
